Values joined by “and” are separate entries in the source; they are usually repeats but may differ in a detail not shown here. Equal entries are not always repeated.
How the values were obtained:
Assay in all cases: cell viability relative to vehicle control; higher = less cytotoxic
Conditions in all cases: 10 µM
K562 = system: K562
In short: (§1)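 CRISPR-edited mutant clones and isogenic wild-type clones from four leukaemia lines were screened against Selleck bioactive, kinase and epigenetic probe libraries, with identity-inconsistent compounds excluded. Each compound was acoustically dispensed at a single 10 µM dose into 384-well plates holding 2000 cells in 50 µL medium per well. After 48 h the supernatant was removed and CellTiter-Glo luminescence was read. Viability was expressed as percent of the on-plate vehicle control and analysed in Genedata Screener.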

MARIMO = system: MARIMO
In short: as §1

MOLM14 = system: MOLM14
In short: as §1

OCI-AML2 = system: OCI-AML2
In short: as §1

Row | SMILES | cell viability (K562; SRSF2 genotype: SRSF2 P95H/wt) | cell viability (K562; SRSF2 genotype: SRSF2 wt/wt) [%] | cell viability (MARIMO; SRSF2 genotype: SRSF2 P95H/wt) [%] | cell viability (MARIMO; SRSF2 genotype: SRSF2 wt/wt) [%] | cell viability (MOLM14; SRSF2 genotype: SRSF2 P95H/wt) [%] | cell viability (MOLM14; SRSF2 genotype: SRSF2 wt/wt) [%] | cell viability (OCI-AML2; SRSF2 genotype: P95H/wt) [%] | cell viability (OCI-AML2; SRSF2 genotype: wt/wt) [%]
1 | O=C(/C=C/C=C/c1ccc2c(c1)OCO2)N1CCCCC1 [Piperine (1-Piperoylpiperidine)] | 105% and 94.8% | 89.7 | 92.7 | 100 | 106 | 100 | 85.6 | 97.3
2 | Nc1nc(=O)[nH]cc1F [Flucytosine (Ancobon)] | 102% and 98.9% | 102 | 103 | 105 | 95.9 | 102 | 105 | 109
3 | O=c1ncccn1[C@@H]1O[C@H](CO)[C@@H](O)[C@H]1O [Zebularine] | 90.9% and 85.1% | 82.2 | 87.7 | 91.4 | 89.7 | 89.7 | 96.6 | 86.6
4 | CS(=O)(=O)n1cc2c(n1)CN([C@H]1CO[C@H](c3cc(F)ccc3F)[C@@H](N)C1)C2 [Omarigliptin (MK-3102)] | 98.3% and 102% | 96.2 | 99.2 | 99.9 | 101 | 96.4 | 101 | 103
5 | Cn1cc(-c2ccc3nnc(Sc4ccc5ncccc5c4)n3n2)cn1 | 92% and 94.2% | 96.6 | 90 | 101 | 98 | 99 | 98 | 94.3
6 | N=C(N)c1ccc(OCCCCCOc2ccc(C(=N)N)cc2)cc1 [Pentamidine isethionate] | 53.9% and 50% | 55.9 | 63.3 | 62.8 | 72 | 70.5 | 65.5 | 57.8
7 | CC(=O)c1ccc(NN=C(C(N)=O)C2=NC(C)(C)Cc3ccccc32)cc1 | 79.9% and 87.9% | 86.9 | 56.1 | 58.1 | 15 | 14.7 | 30.5 | 40.5
8 | C=C(c1ccc(C(=O)O)cc1)c1cc2c(cc1C)C(C)(C)CCC2(C)C [Bexarotene] | 84.9% and 95.7% | 87.6 | 85.7 | 106 | 89.4 | 103 | 33.3 | 63.5
9 | CC1(C)CCC2(C(=O)O)CCC3=C(C(CCl)CC4C3(C)CCC3C4(C)CC(O)C(O)C3(C)C(=O)O)C2C1 (stereo not given) [Senegenin] | 107% and 97.9% | 104 | 96.8 | 108 | 100 | 106 | 105 | 113
10 | CC(C)N(CCCCOCC(=O)NS(C)(=O)=O)c1cnc(-c2ccccc2)c(-c2ccccc2)n1 [Selexipag] | 110% and 100% | 100 | 97 | 109 | 97.6 | 98.2 | 96.9 | 109

— the supplement of paper PMC10981050
